The panel holds about 83,000 compounds, 20% with a hit somewhere; the sample as a whole holds those more often.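 Negative percent growth values reflect cell death: -40 means 40% of the cells present at the start died, and -100 means all died.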 The source made the active and inactive calls. Rule for the calls: active = growth percent below 10; inactive = the rest.
What follows are molecules tested on RPMI-8226 leukemia (assay: NCI-60 one-dose screen, 48 h (100 = growth as untreated, 0 = no growth, -100 = all killed)). Conditions: 10 µM unless noted.

Q: `O=S(=O)(NCCNc1nccc(-c2c(-c3ccc(F)c(O)c3)nc3occn23)n1)c1ccccc1` was tested. Which growth did it give?
A: 33.7% (inactive)

Q: For `Cc1ccc2[nH]c(=O)cc(-n3nncc3COc3ccc(C=O)cc3)c2c1`, which growth is on record?
A: 102% (inactive)

Q: How did the growth turn out when `Brc1ccc(C2CC(c3cccc(Nc4ccncc4)c3)=NN2c2ccccc2)cc1` (stereo unspecified) was run?
A: 50.5% (inactive)

Q: With `COc1cc(NCC(O)CN(CC(C)C)C2CCCC2)c2ncccc2c1` (stereo unspecified) as the molecule, how does the growth read?
A: 94.6% (inactive)

Q: `CC(=O)OCCCCCNc1ccccc1` was tested. Which growth did it give?
A: 111% (inactive)

Q: With `CN1CCN(CC#CCNC(=O)[C@]23CCC(C)(C)C[C@H]2C2=CC[C@@H]4[C@@]5(C)Cc6c([nH]c7ccccc67)C(C)(C)[C@@H]5CC[C@@]4(C)[C@]2(C)CC3)CC1` as the molecule, how does the growth read?
A: 53.2% (inactive)

Q: `COc1c(Cl)cc(Cl)c2ccc(C=C3C(=O)N(C)C(=O)N(C)C3=O)nc12` was tested. Which growth did it give?
A: 102% (inactive)

Q: Which growth does the source give for `Nc1c(C(=O)Nc2ccc(Cl)cc2)cc(-c2nc3ccccc3s2)c(=O)n1NS(=O)(=O)c1ccc(Cl)cc1` here?
A: 92.6% (inactive)

Q: For `COc1ccc(C(=O)c2cc3c(N)c(C(=O)Nc4cccc(Br)c4C)sc3nc2C)cc1`, which growth is on record?
A: 8.87% (active)

Q: `CCN(CC)S(=O)(=O)c1cccc([N+](=O)[O-])c1` was tested. Which growth did it give?
A: 93.2% (inactive)

Q: Which growth does the source give for `CCc1c(Nc2ccc(C)cc2)nc(N)[nH]c1=O` here?
A: 103% (inactive)

Q: For `CN1CCN(c2cc(F)c(NC3=C(Cl)C(=O)c4ncccc4C3=O)c(F)c2)CC1`, which growth is on record?
A: -20.7% (active)

Q: `Cn1c(COC(=O)NCCn2ccnc2)nc2c(N3CCOCC3)nc(-c3ccccc3)nc21` was tested. Which growth did it give?
A: -29.4% (active)

Q: For `COc1cc(CNC(=O)CCCCC[P+](c2ccccc2)(c2ccccc2)c2ccccc2)c(OC)c2c1OCO2`, which growth is on record?
A: 1.67% (active)

Q: Which growth does the source give for `CC(=O)OCC(=O)[C@@]1(O)CC[C@H]2[C@@H]3CC(=C(Br)Br)C4=CC(=O)CC[C@]4(C)[C@H]3C(=O)C[C@@]21C` here?
A: 87% (inactive)

Q: Which growth does the source give for `O=C1CCCCCCCCC(O)C(O)CCCC(c2cccs2)O1` (stereo unspecified) here?
A: 87.1% (inactive)

Q: For `COC(=O)C1=C(C(=O)ONCCN(C)C)C2C=CC1(C(Cc1ccccc1)Nc1ccc(F)cc1)O2` (stereo unspecified), which growth is on record?
A: 71.2% (inactive)

Q: For `CS(=O)(=O)c1ccc(-c2cc3c(oc2=O)-c2ccccc2OC3O)cc1` (stereo unspecified), which growth is on record?
A: 90.6% (inactive)

Q: With `Clc1ccc(C2CC(c3cccc(Nc4ccncc4)c3)=NN2c2ccc(Cl)cc2)cc1` (stereo unspecified) as the molecule, how does the growth read?
A: 0.298% (active)

Q: With `CCN(CC)CCCCCCNc1cc(OC)cc2cccnc12` as the molecule, how does the growth read?
A: -8.8% (active)

Q: For `Clc1cc(Cl)cc(N2N=C(c3cccc(Nc4ccncc4)c3)CC2c2ccc3c(c2)OCO3)c1` (stereo unspecified), which growth is on record?
A: 11.3% (inactive)

Q: How did the growth turn out when `CC(=O)N1N=C(c2cccc(Nc3ccncc3)c2)CC1c1ccc2c(c1)OCO2` (stereo unspecified) was run?
A: 78.3% (inactive)

Q: For `COc1cc(/C=C/C(=O)c2c(C)oc3nc[nH]c(=O)c23)ccc1O`, which growth is on record?
A: 122% (inactive)

Q: For `Cc1ccc(C2C3CC4CCCCC4N3[C@@]3(C(=O)Nc4cc(Cl)ccc43)C2C(=O)c2nc3ccccc3[nH]2)cc1` (stereo partly specified), which growth is on record?
A: 9.27% (active)

Q: `CCCCCOc1ccc(/C=N/Nc2cc(C)nc3ccc(Br)cc23)cc1` was tested. Which growth did it give?
A: -8.25% (active)

Q: Which growth does the source give for `C=C1C(=O)O[C@H]2[C@H]1CC/C(COC(=O)/C=C/c1c[nH]c3ccccc13)=C\CC[C@@]1(C)O[C@@H]21` here?
A: -34.3% (active)

Q: Which growth does the source give for `CCCCCN1C=C/C(=C\C(=O)N(C)c2ccc(Br)cc2)c2ccccc21` here?
A: 89.1% (inactive)

Q: For `COc1cc2nc(-c3ccc(C(F)(F)F)cc3)cc(OCCN3CCC(O)CC3)c2cc1OC`, which growth is on record?
A: 41.2% (inactive)

Q: How did the growth turn out when `COc1cccc(-c2nc3occn3c2-c2ccnc(NCCCNS(=O)(=O)c3cccc(F)c3)n2)c1` was run?
A: 68.1% (inactive)

Q: With `COc1ccc(C(=O)c2cc3c(N)c(C(=O)Nc4cccc5ccccc45)sc3nc2C)cc1` as the molecule, how does the growth read?
A: 5.61% (active)

Q: Which growth does the source give for `CCCCCCCCCCN=C(N)N=C(N)N` here?
A: 34.8% (inactive)

Q: With `CN1CCN(Cc2ccc(NC(=O)c3cncc(C#Cc4cnccc4C(F)(F)F)c3)cc2C(F)(F)F)CC1` as the molecule, how does the growth read?
A: 70.6% (inactive)

Q: How did the growth turn out when `C=C(C)[C@@H]1CC[C@]2(CO)CC[C@]3(C)[C@H](CC[C@@H]4[C@@]5(C)CCCNC(C)(C)[C@@H]5CC[C@]43C)[C@@H]12` was run?
A: -36.9% (active)

Q: `O=S(=O)(NCCNc1nccc(-c2c(-c3cccc(F)c3)nc3occn23)n1)c1cccc2ccccc12` was tested. Which growth did it give?
A: 21.7% (inactive)

Q: For `CC(=O)N1c2ccccc2NC2=C(C(=O)N(C)C2(C)C)C1C` (stereo unspecified), which growth is on record?
A: 12.6% (inactive)

Q: How did the growth turn out when `O=C(Nc1ccc(F)cc1)c1c(NC(=O)C(F)(F)F)sc2c1CCCCC2` was run?
A: -36.8% (active)

Q: `O=C1Nc2c(ccc(Cl)c2Cl)/C1=C/c1ccc([N+](=O)[O-])cc1` was tested. Which growth did it give?
A: 90.1% (inactive)

Q: With `COc1ccc(-c2nc(N/N=C/c3ccco3)nc(N3CCOCC3)c2C#N)cc1` as the molecule, how does the growth read?
A: 64% (inactive)

Each molecule was assayed on OVCAR-8 ovarian in the same assay as above. Conditions: 10 µM unless noted.

Q: With `O=S(=O)(NCCNc1nccc(-c2c(-c3ccc(F)c(O)c3)nc3occn23)n1)c1ccccc1` as the molecule, how does the growth read?
A: 53.7% (inactive)

Q: Which growth does the source give for `Cc1ccc2[nH]c(=O)cc(-n3nncc3COc3ccc(C=O)cc3)c2c1` here?
A: 107% (inactive)

Q: For `Brc1ccc(C2CC(c3cccc(Nc4ccncc4)c3)=NN2c2ccccc2)cc1` (stereo unspecified), which growth is on record?
A: 77.6% (inactive)

Q: With `COc1cc(NCC(O)CN(CC(C)C)C2CCCC2)c2ncccc2c1` (stereo unspecified) as the molecule, how does the growth read?
A: 86.5% (inactive)

Q: For `CC(=O)OCCCCCNc1ccccc1`, which growth is on record?
A: 108% (inactive)

Q: `CN1CCN(CC#CCNC(=O)[C@]23CCC(C)(C)C[C@H]2C2=CC[C@@H]4[C@@]5(C)Cc6c([nH]c7ccccc67)C(C)(C)[C@@H]5CC[C@@]4(C)[C@]2(C)CC3)CC1` was tested. Which growth did it give?
A: 77% (inactive)

Q: With `COc1c(Cl)cc(Cl)c2ccc(C=C3C(=O)N(C)C(=O)N(C)C3=O)nc12` as the molecule, how does the growth read?
A: 111% (inactive)

Q: `Nc1c(C(=O)Nc2ccc(Cl)cc2)cc(-c2nc3ccccc3s2)c(=O)n1NS(=O)(=O)c1ccc(Cl)cc1` was tested. Which growth did it give?
A: 100% (inactive)

Q: For `COc1ccc(C(=O)c2cc3c(N)c(C(=O)Nc4cccc(Br)c4C)sc3nc2C)cc1`, which growth is on record?
A: 1.15% (active)

Q: `CCN(CC)S(=O)(=O)c1cccc([N+](=O)[O-])c1` was tested. Which growth did it give?
A: 85.7% (inactive)

Q: For `CCc1c(Nc2ccc(C)cc2)nc(N)[nH]c1=O`, which growth is on record?
A: 102% (inactive)

Q: For `CN1CCN(c2cc(F)c(NC3=C(Cl)C(=O)c4ncccc4C3=O)c(F)c2)CC1`, which growth is on record?
A: 1.95% (active)

Q: Which growth does the source give for `Cn1c(COC(=O)NCCn2ccnc2)nc2c(N3CCOCC3)nc(-c3ccccc3)nc21` here?
A: -12.9% (active)

Q: With `COc1cc(CNC(=O)CCCCC[P+](c2ccccc2)(c2ccccc2)c2ccccc2)c(OC)c2c1OCO2` as the molecule, how does the growth read?
A: 75.3% (inactive)

Q: Which growth does the source give for `CC(=O)OCC(=O)[C@@]1(O)CC[C@H]2[C@@H]3CC(=C(Br)Br)C4=CC(=O)CC[C@]4(C)[C@H]3C(=O)C[C@@]21C` here?
A: 92.9% (inactive)

Q: `O=C1CCCCCCCCC(O)C(O)CCCC(c2cccs2)O1` (stereo unspecified) was tested. Which growth did it give?
A: 99% (inactive)

Q: How did the growth turn out when `COC(=O)C1=C(C(=O)ONCCN(C)C)C2C=CC1(C(Cc1ccccc1)Nc1ccc(F)cc1)O2` (stereo unspecified) was run?
A: 97.7% (inactive)

Q: With `CS(=O)(=O)c1ccc(-c2cc3c(oc2=O)-c2ccccc2OC3O)cc1` (stereo unspecified) as the molecule, how does the growth read?
A: 95.9% (inactive)

Q: `Clc1ccc(C2CC(c3cccc(Nc4ccncc4)c3)=NN2c2ccc(Cl)cc2)cc1` (stereo unspecified) was tested. Which growth did it give?
A: -38.9% (active)

Q: How did the growth turn out when `CCN(CC)CCCCCCNc1cc(OC)cc2cccnc12` was run?
A: 20.7% (inactive)

Q: Which growth does the source give for `Clc1cc(Cl)cc(N2N=C(c3cccc(Nc4ccncc4)c3)CC2c2ccc3c(c2)OCO3)c1` (stereo unspecified) here?
A: -21% (active)

Q: How did the growth turn out when `CC(=O)N1N=C(c2cccc(Nc3ccncc3)c2)CC1c1ccc2c(c1)OCO2` (stereo unspecified) was run?
A: 91.4% (inactive)

Q: `COc1cc(/C=C/C(=O)c2c(C)oc3nc[nH]c(=O)c23)ccc1O` was tested. Which growth did it give?
A: 103% (inactive)

Q: Which growth does the source give for `Cc1ccc(C2C3CC4CCCCC4N3[C@@]3(C(=O)Nc4cc(Cl)ccc43)C2C(=O)c2nc3ccccc3[nH]2)cc1` (stereo partly specified) here?
A: 56.7% (inactive)

Q: `CCCCCOc1ccc(/C=N/Nc2cc(C)nc3ccc(Br)cc23)cc1` was tested. Which growth did it give?
A: -46.3% (active)

Q: For `C=C1C(=O)O[C@H]2[C@H]1CC/C(COC(=O)/C=C/c1c[nH]c3ccccc13)=C\CC[C@@]1(C)O[C@@H]21`, which growth is on record?
A: -34.4% (active)

Q: Which growth does the source give for `CCCCCN1C=C/C(=C\C(=O)N(C)c2ccc(Br)cc2)c2ccccc21` here?
A: 89.4% (inactive)

Q: How did the growth turn out when `COc1cc2nc(-c3ccc(C(F)(F)F)cc3)cc(OCCN3CCC(O)CC3)c2cc1OC` was run?
A: 80% (inactive)

Q: Which growth does the source give for `COc1cccc(-c2nc3occn3c2-c2ccnc(NCCCNS(=O)(=O)c3cccc(F)c3)n2)c1` here?
A: 72.2% (inactive)

Q: For `COc1ccc(C(=O)c2cc3c(N)c(C(=O)Nc4cccc5ccccc45)sc3nc2C)cc1`, which growth is on record?
A: -5.04% (active)

Q: With `CCCCCCCCCCN=C(N)N=C(N)N` as the molecule, how does the growth read?
A: 43.5% (inactive)

Q: With `CN1CCN(Cc2ccc(NC(=O)c3cncc(C#Cc4cnccc4C(F)(F)F)c3)cc2C(F)(F)F)CC1` as the molecule, how does the growth read?
A: 92.2% (inactive)

Q: `C=C(C)[C@@H]1CC[C@]2(CO)CC[C@]3(C)[C@H](CC[C@@H]4[C@@]5(C)CCCNC(C)(C)[C@@H]5CC[C@]43C)[C@@H]12` was tested. Which growth did it give?
A: 23.5% (inactive)

Q: For `O=S(=O)(NCCNc1nccc(-c2c(-c3cccc(F)c3)nc3occn23)n1)c1cccc2ccccc12`, which growth is on record?
A: 58.4% (inactive)

Q: For `CC(=O)N1c2ccccc2NC2=C(C(=O)N(C)C2(C)C)C1C` (stereo unspecified), which growth is on record?
A: 65.8% (inactive)

Q: How did the growth turn out when `O=C(Nc1ccc(F)cc1)c1c(NC(=O)C(F)(F)F)sc2c1CCCCC2` was run?
A: 8.06% (active)

Q: For `O=C1Nc2c(ccc(Cl)c2Cl)/C1=C/c1ccc([N+](=O)[O-])cc1`, which growth is on record?
A: 95.1% (inactive)

Q: `COc1ccc(-c2nc(N/N=C/c3ccco3)nc(N3CCOCC3)c2C#N)cc1` was tested. Which growth did it give?
A: 88.6% (inactive)

Reference: PubChem BioAssay (NCI)
